Source: PubChem
ERK EGF inh: EGF-driven ERK pathway inhibition; HEK293-V1b, EGF-stimulated phospho-ERK AlphaScreen; AID 1454; 0.41% of 130,000 active; Potency, µM (top dose mostly 11.5 µM), most hits filed as inhibitors; active means well fitted inhibition curve with a large enough effect; further: nearly all actives have a fitted effect of over 55% in size
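EGF-stimulated (25 nM, 5 min) phospho-ERK in HEK293 cells stably expressing V1b, cells pretreated 30 min with compound at 37C. Homogeneous AlphaScreen read on lysates.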
Large screens that a line does not name were inactive. Only a selection was taken, and hits are over-represented in it overall.

COc1cc(/C=C/C(=O)N2CCCCC2=O)cc(OC)c1OC	none
COc1ccc2c(c1)O[C@@H](c1cccc(C(F)(F)F)c1)[C@H](OC(=O)NCCOc1ccccc1)C2=O	none
Cc1cc(C)c(NC(=O)COC(=O)c2cccc3c2C(=O)c2ccccc2C3=O)c(C)c1	none
COc1cc([C@@H]2c3cc4c(cc3C(OC3OC5COC(C)OC5C(O)C3O)C3COC(=O)[C@@H]32)OCO4)cc(OC)c1O (some centres undefined)	none
Cc1ccc(C)c(NC(=O)COC(=O)c2cccc3c2C(=O)c2ccccc2C3=O)c1	none
CCN1/C(=C\C(=S)Nc2ccccc2)Sc2ccccc21	none
C#C[C@]1(OC(C)=O)CCC2C3CCC4=CC(=O)CCC4C3CC[C@]21C (some centres undefined)	none
CC(=O)OC1CC[C@]2(C)C(CC(OC(C)=O)[C@]3(C)C2CC[C@@]2(C)C(c4ccoc4)OC(=O)C4O[C@]432)C1(C)C (some centres undefined)	none
O=P1(O)Oc2c(c(-c3ccccc3)cc3ccc4ccccc4c23)-c2c(-c3ccccc3)cc3ccc4ccccc4c3c2O1	none
Cc1ccc(/C=N/N2CCN(c3ccccc3)CC2)cc1	none
CCN(CC)C(=O)CN1C(=O)c2cccc3cccc(c23)C1=O	none
Cn1c(CNC2CCCCC2)nc2ccccc21	none
CCOC(=O)N/N=C/C=C/c1ccccc1[N+](=O)[O-]	none
COC(=O)[C@@]1(Cc2ccccc2)[C@H]2c3cc(C(=O)N4CCCC4)n(Cc4ccccn4)c3C[C@H]2CN1C(=O)c1ccccc1	none
Cc1noc(C)c1-c1cc(NC2CC2)ncn1	none
COc1ccc([N+](=O)[O-])cc1Nc1ncnc2ccccc12	none
CN1CCN(c2ncc3nc(-c4ccc(Cl)cc4)c(=O)n(CCC#N)c3n2)CC1	none
COc1cccc(/C=N/Nc2cc(Cl)nc(C)n2)c1O	none
COc1ccc(CCNc2ncnc3cc(OC)c(OC)cc23)cc1OC	ERK EGF inh 28.2µM
CCN1CCCC1Cn1c(-c2ccccc2)nc2c(N(CCOC)CCOC)nc(C)nc21 (centres undefined)	none
Cc1nn(CC(=O)NCc2cc3ccccc3[nH]2)c(C)c1[N+](=O)[O-]	ERK EGF inh 14µM
C=CCOC(=O)C1=C(C)NC(C)=C(C(=O)OCC=C)C1c1ccco1	none
CNC(=O)[C@H]1O[C@@H](n2cnc3c(NCc4cccc(I)c4)ncnc32)[C@H](O)[C@H]1O	none
Cc1[nH]c2ccccc2c1/C=N/Nc1ccccc1[N+](=O)[O-]	ERK EGF inh 25.1µM
CCN(CC)CCCNC(=O)c1cc2c(Cl)nc3ccccc3c2s1	none
Cc1[nH]c2ccccc2c1/C=N/NC(=S)NC(C)C	none
CC(C)Oc1ccc2c(=O)c3cc(C(=O)O)ccc3oc2c1	none
CCCCCn1c(=O)c(-c2nc3ccccc3[nH]2)c(O)c2ccccc21	none
CCCCC/C=C\C/C=C\C/C=C\CCCCCCC(=O)NCCc1ccc(O)c(O)c1	none
Cc1ccc(N=CC2=C(O)CC(c3cccc(Cl)c3)CC2=O)cc1 (centres undefined)	none
CC1=NN(c2ccccc2)C(=O)/C1=C\C=C\c1ccccc1	ERK EGF inh 25µM
COc1cc(C(=O)N2CCN(c3ccccc3OC)CC2)c([N+](=O)[O-])cc1OC	none
Cc1cccc(-c2cc3nc(C)cc(C)n3n2)c1	none
COc1ccc2c(c1-c1c3c(cc(Br)c1OC)CCCC3)CCCC2	none
CC1(C)CC(C(CCN(Cc2ccccc2)C(=O)c2ccco2)c2ccc(F)cc2)CCO1 (centres undefined)	ERK EGF inh 22µM
c1cncc(-c2nc(NCCN3CCOCC3)c3ccccc3n2)c1	none
COc1ccccc1N1CCN(/N=C/c2cccc(OC)c2O)CC1	none
CC(Cc1ccc(O)c(O)c1)(NN)C(=O)O (centres undefined)	none
Cc1cc(C(=O)Nc2ccc(C)c(S(=O)(=O)N3CCOCC3)c2)c(C)o1	none
O=[N+]([O-])c1ccc(N2CCN(c3ccccc3O)CC2)c(Cl)c1	none
O=[N+]([O-])c1cnc(Sc2ccncn2)s1	ERK EGF inh 14µM
CN1[C@@H]2CC(OC(=O)[C@H](CO)c3ccccc3)C[C@@H]1[C@H]1O[C@H]12 (some centres undefined)	none
O=C(/C=C/c1ccc2c(c1)OCO2)NCCCN1CCOCC1	none
COc1ccccc1/C=N\Nc1ccccc1[N+](=O)[O-]	ERK EGF inh 10µM
NNC(=O)c1cc(-c2cccs2)nc2ccccc12	none
Cc1ccc(-c2csc3ncnc(Nc4ccc(C(=O)O)cc4)c23)cc1	none
O=C1CCC=C1C(O)c1ccc(Cl)cc1 (centres undefined)	none
COC1=C(Nc2ccccc2)C(=O)c2ccccc2C1=O	ERK EGF inh 14.1µM
Cc1cccc(-c2cc3nc(C)c(C)c(NCCCn4ccnc4)n3n2)c1	ERK EGF inh 32µM
CN(C)c1ccc(NC(=S)c2ccccn2)cc1	ERK EGF inh 20µM
COc1ccccc1S(=O)(=O)c1ccccc1[N+](=O)[O-]	none
O=C(NNC(=S)NC1CCCCC1)c1sc2ccccc2c1Cl	none
COC(=O)N[C@@H](c1cccc(F)c1)C(C(C)=O)C(=O)OC (some centres undefined)	none
CCOc1ccc2c(c1)-c1c(ssc1=S)C(C)(C)N2C(=O)CSC1=NCCS1	ERK EGF inh 18µM
C/C(=C\CO)CCO	none
C[N+]1(C)CC[C@@H](OC(=O)[C@@](O)(c2ccccc2)C2CCCC2)C1	none
COc1cc(/C=N/Nc2ccccc2[N+](=O)[O-])ccc1OC(=O)c1ccccc1F	none
O=C(O)c1cccc(Nc2nc(-c3cccnc3)nc3ccccc23)c1	none
O=c1[nH]c(=O)n([C@@H]2C[C@H](O)[C@H](CO)O2)cc1C(F)(F)F	none
CCc1c2c(nc3cccc(C(C)C)c13)-c1cccc(=O)n1C2	none
CCOC(=O)CC1=NN(c2ccccc2)C(=O)/C1=C\c1ccc(N(C)C)cc1	ERK EGF inh 25µM
N#Cc1cccc(CS(=O)(=O)c2nc3ccccc3s2)c1	none
COC(=O)[C@@]1(Cc2ccc(OC)cc2)[C@@H]2C(=CC(=O)[C@H]2CC(=O)C(=O)N(C)C)CN1C(=O)c1ccccc1	none
Cc1nn(-c2ccccc2)c(N2CCCC2)c1/C=N/Nc1ccc(S(=O)(=O)Nc2ccccc2)cc1[N+](=O)[O-]	none
Cn1cc(/C=C2\SC(=O)N(c3ccccc3)C2=O)c2ccccc21	none
CCCN1C(=O)/C(=C/c2ccc(OCC(=O)OCC)cc2)NC1=S	ERK EGF inh 32µM
COc1cccc([C@@H]2Oc3ccc(Br)cc3C[C@H]2OC(=O)NS(=O)(=O)c2ccc(C)cc2)c1	none
O=[N+]([O-])c1ccccc1N/N=C/c1cccc(O)c1O	none
CC1CCN(C2=C(NS(=O)(=O)c3ccc(Cl)cc3)C(=O)c3ccccc3C2=O)CC1	ERK EGF inh 16µM
CC1(OC(=O)c2ccco2)C(=O)C2=COC(C3CC3)=CC2=C(Br)C1=O (centres undefined)	none
O=C1C(Cl)=C(N2CCN(c3ccccc3[N+](=O)[O-])CC2)C(=O)c2ccccc21	ERK EGF inh 25µM
CCOC(=O)c1csc(NC(=O)c2ccc(N3C(=O)CCC3=O)cc2)n1	none
Cc1ccc(N2CCN(/N=C/c3ccccc3[N+](=O)[O-])CC2)cc1	none
C=C1C[C@@]23C[C@@]1(O)CC[C@@H]2[C@]12C=C[C@@H](O)[C@](C)(C(=O)O1)[C@@H]2[C@@H]3C(=O)O	none
CN(C)C(=O)c1ccc(-c2nc(NCc3ccccc3)c3ccccc3n2)cc1	none
CCCCC1=CC2=C(OC(C)=O)C(=O)C(C)(OC(=O)CCC(=O)OC)C(=O)C2=CO1 (centres undefined)	none
